According to PubChem BioAssay AID588852 (The Scripps Research Institute Molecular Screening Center, 2011):
The campaign covered roughly 360,000 compounds. About 4,600 (1.3%) were called active.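 How the source made its calls: active means percent inhibition above its own plate's cutoff, namely the mean of that plate's compound wells plus 3 SD; inactive means the rest.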 The entries come from a sample that favours actives as a whole.

These molecules were tested against Muscarinic acetylcholine receptor M1 (Homo sapiens) (UniProt P11229) (assay: CHRM1 blockers of acetylcholine calcium response – CHO-K1 cells, Fluo-8 calcium fluorescence, 1536-well, primary screen (AID 588852;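 further: peak over basal fluorescence ratio during 140 s after agonist addition; 0% = ACh EC80 plus DMSO and 100% = DMSO alone without agonist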)). Details: CHO-K1 hM1, Fluo-8 calcium fluorescence, ACh EC80 antagonist; at 3 µM; active compounds read high.
Sequence of Muscarinic acetylcholine receptor M1 (Homo sapiens) (P11229 whole entry, looked up): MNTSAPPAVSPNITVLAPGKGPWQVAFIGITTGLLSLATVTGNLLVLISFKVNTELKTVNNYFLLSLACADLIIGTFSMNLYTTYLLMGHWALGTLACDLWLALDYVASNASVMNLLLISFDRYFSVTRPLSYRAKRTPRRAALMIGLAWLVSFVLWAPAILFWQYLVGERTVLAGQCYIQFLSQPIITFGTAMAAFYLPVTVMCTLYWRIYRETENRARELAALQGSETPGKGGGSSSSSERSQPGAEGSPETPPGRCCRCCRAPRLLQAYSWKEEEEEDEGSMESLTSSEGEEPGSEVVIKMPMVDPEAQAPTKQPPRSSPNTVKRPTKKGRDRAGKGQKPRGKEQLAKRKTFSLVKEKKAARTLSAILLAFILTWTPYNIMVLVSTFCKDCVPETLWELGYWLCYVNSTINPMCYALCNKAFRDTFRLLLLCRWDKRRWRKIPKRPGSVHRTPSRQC

Row | SMILES | inhibition
1 | COc1ccc(C2NCc3ccc4c(c3-n3cccc32)OCO4)cc1OC (stereo not given) | -9.71% (inactive)
2 | CC(=O)NCC1=C(c2ccc3ccccc3c2)C[C@@H]2CC[C@H]1N2Cc1ccco1 | -9.51% (inactive)
3 | Cc1ccc(CN2CCCC(C(=O)c3ccc4c(c3)OCO4)C2)cc1C (stereo not given) | 84.4% (active)
4 | CCCC[N+]1(C)C2CC(OC(=O)C(CO)c3ccccc3)CC1C1OC12 (stereo not given) | 85.3% (active)
5 | O=C(Cc1ccccc1)N1CCN(C2CCCCCC2)CC1 | -0.63% (inactive)
6 | CC12CCC3C(CCC4CC(=O)CCC43C)C1CC(=NO)C2=O (stereo not given) | -2.57% (inactive)
7 | CCOC(=O)C1(Cc2ccc(Cl)cc2)CCN(C(C)CCn2cccn2)CC1 (stereo not given) | 22.2% (inactive)
8 | CCOc1cccc(=NC2CCCCC2)c2c(C)[nH]c(C)c12 | -4.64% (inactive)
9 | CCn1cc(CN2CCCC(C(=O)c3cccc(C(F)(F)F)c3)C2)cn1 (stereo not given) | 30.8% (inactive)
10 | CC[N+]1(C)CCCC(OC(=O)C(O)(c2ccccc2)c2ccccc2)C1 (stereo not given) | 97.3% (active)
11 | COc1ccc(-c2nc(CS(=O)CC(=O)N3CCC4(CC3)OCCO4)c(C)o2)cc1 (stereo not given) | -12.6% (inactive)
12 | Cc1cc(OCc2cc(C(=O)O)oc2C)c2c3c(c(=O)oc2c1)CCCC3 | -3.16% (inactive)
13 | COc1cccc(C(c2nnnn2-c2ccc3c(c2)OCCO3)N2CCC3(CC2)C(=O)NCN3c2ccccc2)c1OC (stereo not given) | -16.2% (inactive)
14 | COC(=O)C1=C(c2ccc(-c3ccccc3)c(F)c2)C[C@@H]2CC[C@H]1N2C(=O)NCc1ccc(F)cc1 | 1.14% (inactive)
15 | CCN(CC)P(=O)(Oc1cccc(C)c1)N(CC)CC | -22.1% (inactive)
16 | COC1C(O)C(C)OC(OC2CCC3(C=O)C(CCC4C3CCC3(C)C(C5=CC(=O)OC5)CCC43O)C2)C1O (stereo not given) | -8.54% (inactive)
17 | O=C(COc1ccc2ccccc2c1)N1CCN(Cc2ccncc2)CC1 | 14.5% (inactive)
18 | CCCCC(=O)N/N=C/c1c(O)n(CC)c(=S)n(CC)c1=O | -7.53% (inactive)
19 | COc1ccc(C(=O)C2CCCN(Cc3ccc(C)s3)C2)cc1OC (stereo not given) | 52.6% (active)
20 | CSCCC(c1nnnn1C(C)(C)C)N1CCC(n2c(=O)[nH]c3ccccc32)CC1 (stereo not given) | -5.89% (inactive)
21 | COC(=O)CN1C(=O)C2(C(C(=O)OC)=C(N)Oc3ccccc32)C2=C1CC(C)(C)CC2=O (stereo not given) | -6.88% (inactive)
22 | CC(C)Nc1nc(Cl)nc(NC(C)C)n1 | -4.88% (inactive)

Row | SMILES | inhibition
23 | CCOC(=O)C1SC2(C(F)(F)C(F)F)CC1(O)c1c(c(OC)c3occc3c1OC)O2 (stereo not given) | 46.3% (active)
24 | O=C(c1cc2nc(-c3ccccc3)cc(-c3ccccc3)n2n1)N1CCC2(CC1)OCCO2 | -31% (inactive)
25 | O=c1[nH]c2ccccc2n1C1CCN(C(c2ccnc3ccccc23)c2nnnn2Cc2ccccc2)CC1 (stereo not given) | 4.78% (inactive)
26 | COC(=O)C1=C(c2cccc(OCc3ccccc3)c2)C[C@@H]2CC[C@H]1N2C(=O)NNCc1ccccc1 | 18.8% (inactive)
27 | Cc1ccsc1C(=O)C1CCCN(Cc2ccc(O)cc2)C1 (stereo not given) | 7.02% (inactive)
28 | O=c1[nH]c2ccccc2n1C1CCN(C(c2ccccc2)c2nnnn2Cc2ccccc2)CC1 (stereo not given) | -3.28% (inactive)
29 | S=C(NCCc1ccccc1)N1Cc2cc(N3CCOCC3)ccc2-n2nncc2C1 | -7.43% (inactive)
30 | NC(=O)Nc1cccc(C(F)(F)F)c1 | -7.02% (inactive)
31 | O=C(OCCN1CCOCC1)C1(c2ccccc2)CCCC1 | 35.5% (active)
32 | CSc1ccc(C(=O)C2CCCN(Cc3ccn[nH]3)C2)cc1 (stereo not given) | 62.7% (active)
33 | Cc1ccc2c(c1)C1CN(C)CCC1N2C(=O)Cn1nnc(-c2ccccc2F)n1 (stereo not given) | 5.84% (inactive)
34 | CC1CCCCN1Cc1cccnc1 (stereo not given) | 3.5% (inactive)
35 | Clc1ccc2nc3c(c(-c4ccccc4)c2c1)CNCC3 | 5.52% (inactive)
36 | c1ccc(C(CN2CCCCC2)c2ccccc2)cc1 | 50% (active)
37 | OC(CNC1CCCCC1)c1ccccc1 (stereo not given) | -2.05% (inactive)
38 | CCCCCCCCCCCCn1ccc(=N)cc1 | 89.2% (active)
39 | CC(C)(C)[C@]1(O)C[C@@H]2OC(=O)C[C@@]23C(=O)O[C@@H]2OC(=O)[C@H](O)[C@]213 | -3.8% (inactive)
40 | c1ccc(CCN2CCC3(CC2)OCCO3)cc1 | -10% (inactive)
41 | CSc1nc2ccc(C)cc2c(=O)n1-c1cccnc1 | -6.09% (inactive)
42 | O=C(N/N=C/c1c(O)n(C2CC2)c(=S)[nH]c1=O)c1ccccc1 | -8.31% (inactive)
43 | CC1(C)C(c2ccccc2)=NC(c2cccnc2)=[N+]1[O-] | -21% (inactive)
44 | COC(=O)C1=C(c2ccccc2)C[C@@H]2CC[C@H]1N2C(=O)N1CCCCC1 | -1.18% (inactive)

Row | SMILES | inhibition
45 | CCOP(=O)(OCC)C(NC(=O)NC)C(N)=O (stereo not given) | -7.67% (inactive)
46 | C=CCN1C(=O)NC(=O)/C(=C/c2ccc(OCC(=O)Nc3ccc(C)cc3)cc2)C1=O | -8.3% (inactive)
47 | CC(=NCc1ccc2c(c1)OCO2)c1c(O)[nH]c(=O)[nH]c1=O | -24.2% (inactive)
48 | COC(=O)C(c1ccccc1)N1CCCCCC1 (stereo not given) | -0.1% (inactive)
49 | O=C(NC1CCCCC1)N1Cc2cc(N3CCCCC3)ccc2-n2nncc2C1 | 6.05% (inactive)
50 | COc1cccc(C(=O)N2C[C@H]3C[C@@H](C2)c2cccc(=O)n2C3)c1 | -17.6% (inactive)
51 | Cc1cc(=O)oc2c(C)c(OCC(=O)N3CCN(Cc4ccc5c(c4)OCO5)CC3)ccc12 | -1.03% (inactive)
52 | CCOC(=O)C1(c2ccccc2)CCN(CC(O)c2ccc(NC(C)=O)cc2)CC1 (stereo not given) | -8.72% (inactive)
53 | Cn1c(O)c(C(=Nc2ccc(F)cc2)c2ccccc2)c(=O)n(C)c1=O | -7.87% (inactive)
54 | Cc1nn(Cc2ccccc2Cl)c(Cl)c1C(=O)OC(C(=O)NC(N)=O)C(C)C (stereo not given) | -7.79% (inactive)
55 | CCOc1ccc(CN(CCCl)CCCl)cc1C(=O)OC | -7.91% (inactive)
56 | CCOC(=O)CNC(=O)N1Cc2cc(N3CCCCC3)ccc2-n2nncc2C1 | -0.57% (inactive)
57 | COC(=O)C1=C(c2ccccc2OCc2ccccc2)C[C@@H]2CC[C@H]1N2C(=O)NCc1ccc(OC)cc1 | 18.3% (inactive)
58 | CC(C(=O)Nc1ccc(Cl)cc1Cl)N1CC=C(c2ccccc2)CC1 (stereo not given) | 18.7% (inactive)
59 | CC1CCCN1CCC(C(N)=O)(c1ccccc1)c1ccccc1 (stereo not given) | 98.5% (active)
60 | CC(CC(C#N)(c1ccccc1)c1ccccc1)N1CCCCC1 (stereo not given) | 75.2% (active)
61 | COc1ccc(-n2nnnc2C(c2cccc3ccccc23)N2CCC(n3c(=O)[nH]c4ccccc43)CC2)cc1 (stereo not given) | 103% (active)
62 | CC(C)Oc1cccc(C(=O)C2CCCN(C3CCOCC3)C2)c1 (stereo not given) | 62.5% (active)
63 | COc1cc(C(=O)N2Cc3ccc(Br)cc3-n3nncc3C2)cc(OC)c1OC | 1.07% (inactive)
64 | O=C(Nc1cccc(OC(=O)N2CCCCC2)c1)N1CCOCC1 | 12.4% (inactive)
65 | COc1cccc(CN2CCCC(C(=O)c3ccccc3SC)C2)c1O (stereo not given) | 23.3% (inactive)
